# Measurements: PubChem BioAssay (NCATS)
# Several values for one entry are separate records, joined by “and”; a condition that tells them apart may be missing. Equal entries are not always repeated. Records with an inconclusive call do not appear. Where a call stands in place of a potency, no number is given. Unmarked numbers belong to inactive results. Activity calls are given as the source filed them. The call rests on the fitted dose curve; in most records, active means well fitted inhibition curve with a large enough effect; inconclusive means small, poorly fitted or top-dose-only effect; inactive means flat fitted curve, though single readings scatter.
# How the values were obtained:
# CRL-7250 [1] = assay: Cytotoxic Profiling of Annotated Libraries Using Quantitative High-Throughput Screening (AID 1296008); conditions: Five cell lines viability, CellTiter-Glo ATP luminescence, 48-72 h; max response: hits give low values
# Procedure, shortened: (§1)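 Cytotoxicity was measured as CellTiter-Glo ATP luminescence, read after 10 min at room temperature. Compound treatment of the cells lasted 48 or 72 hr at 37 degrees Celsius in a qHTS format.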
# HEK293 = assay: as above; conditions: Five cell lines viability, CellTiter-Glo ATP luminescence, 48-72 h; max response: hits give low values
# Procedure, shortened: as §1
# HaCat [2] = assay: as above; conditions: Five cell lines viability, CellTiter-Glo ATP luminescence, 48-72 h; max response: hits give low values
# Procedure, shortened: as §1
# KB-3-1 = assay: as above; conditions: Five cell lines viability, CellTiter-Glo ATP luminescence, 48-72 h; max response: hits give low values
# Procedure, shortened: as §1
# NIH3T3 [3] = assay: as above; conditions: Five cell lines viability, CellTiter-Glo ATP luminescence, 48-72 h; max response: hits give low values
# Procedure, shortened: as §1
# CRL-7250 [4] = assay: qHTS assay to identify novel small-molecules to repurpose for Merkel cell carcinoma treatment (AID 1296009); conditions: MCC and control cell lines, CellTiter-Glo viability, 72 h; at 44.8 µM (top of the series) unless noted
# Procedure, shortened: (§2)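 After compound transfer in DMSO, plates were kept 72 hr at 37 degree celsius. Luminescent ATP signal from CellTiter-Glo served as viability measure, normalized against DMSO and no-cell controls.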
# HACAT [5] = assay: as above; conditions: MCC and control cell lines, CellTiter-Glo viability, 72 h; at 44.8 µM (top of the series) unless noted
# Procedure, shortened: as §2
# HEK293T = assay: as above; conditions: MCC and control cell lines, CellTiter-Glo viability, 72 h; at 44.8 µM (top of the series) unless noted
# Procedure, shortened: as §2
# MCC-13 = assay: as above; conditions: MCC and control cell lines, CellTiter-Glo viability, 72 h; series mostly up to 46 µM
# Procedure, shortened: as §2
# MKL-1 = assay: as above; conditions: MCC and control cell lines, CellTiter-Glo viability, 72 h; series mostly up to 46 µM
# Procedure, shortened: as §2
# MKL-2 = assay: as above; conditions: MCC and control cell lines, CellTiter-Glo viability, 72 h; series mostly up to 46 µM
# Procedure, shortened: as §2
# NIH3T3 [6] = assay: as above; conditions: MCC and control cell lines, CellTiter-Glo viability, 72 h; at 44.8 µM (top of the series) unless noted
# Procedure, shortened: as §2
# UISO = assay: as above; conditions: MCC and control cell lines, CellTiter-Glo viability, 72 h; series mostly up to 46 µM
# Procedure, shortened: as §2
# WaGa = assay: as above; conditions: MCC and control cell lines, CellTiter-Glo viability, 72 h; series mostly up to 46 µM
# Procedure, shortened: as §2
# SC27B = assay: qHTS profiling for inhibitors of Plasmodium falciparum proliferation (AID 504749); further: potency means the concentration at half of the fitted maximal effect; conditions: P. falciparum in erythrocytes, SYBR Green DNA, 72 h; series mostly up to 28.7 µM
# Procedure, shortened: (§3)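 Three-day growth assay of blood-stage parasites in erythrocytes (0.3% parasitemia, 2.5% hematocrit) at 37 C, 5% CO2, quantified by SYBR Green DNA staining after overnight detergent lysis.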
# TAB109 = assay: as above; conditions: P. falciparum in erythrocytes, SYBR Green DNA, 72 h; series mostly up to 28.7 µM
# Procedure, shortened: as §3
# TAB113 = assay: as above; conditions: P. falciparum in erythrocytes, SYBR Green DNA, 72 h; series mostly up to 28.7 µM
# Procedure, shortened: as §3
# TAB165 = assay: as above; conditions: P. falciparum in erythrocytes, SYBR Green DNA, 72 h; series mostly up to 28.7 µM
# Procedure, shortened: as §3
# MCC-26 = assay: qHTS assay to identify novel small-molecules to repurpose for Merkel cell carcinoma treatment (AID 1296009); conditions: MCC and control cell lines, CellTiter-Glo viability, 72 h; series mostly up to 46 µM
# Procedure, shortened: as §2
# W2 = assay: qHTS profiling for inhibitors of Plasmodium falciparum proliferation (AID 504749); further: potency means the concentration at half of the fitted maximal effect; conditions: P. falciparum in erythrocytes, SYBR Green DNA, 72 h; series mostly up to 28.7 µM
# Procedure, shortened: as §3
# Further: nearly all actives have a fitted effect of over 60% in size.
smiles,measurement,setting,value
CC(NC(C)(C)C)C(=O)c1cccc(Cl)c1 (stereo not drawn),max response,CRL-7250 [1],-10.7%
same,outcome,CRL-7250 [1],inactive
same,max response,HEK293,-3.26% and -3.1%
same,outcome,HEK293,inactive
same,max response,HaCat [2],-7.82%
same,outcome,HaCat [2],inactive
same,max response,KB-3-1,-3.99% and 2.03% and 8.68%
same,max response,NIH3T3 [3],-22.3% and 1.31%
same,outcome,NIH3T3 [3],inactive
same,outcome,CRL-7250 [4],inactive
same,outcome,HACAT [5],inactive
same,outcome,HEK293T,inactive
same,outcome,MCC-13,inactive
same,Potency,MKL-1,inactive
same,Potency,MKL-2,inactive
same,outcome,NIH3T3 [6],inactive
same,Potency,UISO,inactive
same,Potency,WaGa,inactive
CN1CCC(O)(c2ccc(F)cc2)C(C(=O)c2ccc(F)cc2)C1 (stereo not drawn),Potency,SC27B,inactive
same,Potency,TAB109,inactive
same,Potency,TAB113,inactive
same,Potency,TAB165,inactive
same,max response,CRL-7250 [1],-1.09%
same,max response,HEK293,3.5%
same,outcome,HaCat [2],inactive
same,max response,KB-3-1,8.12%
same,max response,NIH3T3 [3],2.95%
same,outcome,HACAT [5],inactive
same,outcome,MCC-13,inactive
same,Potency,MCC-26,inactive
same,Potency,MKL-1,inactive
same,Potency,UISO,inactive
same,Potency,WaGa,inactive
CCN[C@@H](C)Cc1ccccc1,max response,CRL-7250 [1],-24.3%
same,max response,HEK293,-15.1%
same,max response,HaCat [2],-12.1%
same,max response,KB-3-1,4.57%
same,max response,NIH3T3 [3],-15.7%
same,outcome,MCC-13,inactive
same,Potency,MCC-26,inactive
same,Potency,MKL-1,inactive
same,Potency,MKL-2,inactive
same,Potency,UISO,inactive
same,Potency,WaGa,inactive
CC(C)N(CCC(C(N)=O)(c1ccccc1)c1ccccn1)C(C)C (stereo not drawn),max response,CRL-7250 [1],-4.51%
same,outcome,CRL-7250 [1],inactive
same,max response,HEK293,-72.3%
same,max response,HaCat [2],-27.6%
same,outcome,HaCat [2],inactive
same,max response,KB-3-1,-6.29% and -10.8%
same,max response,NIH3T3 [3],-23.6% and -1.68%
same,outcome,CRL-7250 [4],inactive
same,outcome,HACAT [5],inactive
same,outcome,MCC-13,inactive
same,Potency,MCC-26,inactive
same,Potency,MKL-1,inactive
same,Potency,MKL-2,inactive
same,Potency,UISO,inactive
same,Potency,WaGa,inactive
CN1CC[C@]23c4c5ccc(O)c4O[C@H]2[C@@H](O)CC[C@H]3[C@H]1C5,outcome,CRL-7250 [1],inactive
same,max response,HEK293,-12.9%
same,outcome,HaCat [2],inactive
same,max response,KB-3-1,-2.83%
same,max response,NIH3T3 [3],0.466%
same,outcome,CRL-7250 [4],inactive [at 92 µM]
same,outcome,HACAT [5],inactive [at 92 µM]
same,outcome,MCC-13,inactive
same,Potency,MKL-1,inactive
same,Potency,MKL-2,inactive
same,Potency,UISO,inactive
same,Potency,WaGa,inactive
O=C(O)CCCc1ccc(N(CCCl)CCCl)cc1,Potency,SC27B,inactive
same,Potency,TAB109,inactive
same,Potency,TAB113,inactive
same,Potency,TAB165,inactive
same,outcome,CRL-7250 [1],inactive
same,max response,HEK293,-24.7%
same,outcome,HaCat [2],inactive
same,max response,KB-3-1,1.55%
same,outcome,KB-3-1,inactive
same,max response,NIH3T3 [3],-8.46% and -0.549%
same,outcome,CRL-7250 [4],inactive
same,outcome,HACAT [5],inactive
same,outcome,MCC-13,inactive
same,Potency,MCC-26,inactive
same,Potency,MKL-1,inactive
same,Potency,MKL-2,inactive
same,Potency,UISO,inactive
same,Potency,WaGa,inactive
O=C1c2ccccc2C(=O)c2ccccc21,Potency,W2,6.75 µM (active)
same,max response,CRL-7250 [1],-3.19%
same,outcome,HEK293,inactive
same,outcome,HaCat [2],inactive
same,max response,KB-3-1,-11.4%
same,max response,NIH3T3 [3],-2.39%
same,outcome,HACAT [5],inactive [at 17.4 µM]
same,outcome,HEK293T,inactive [at 17.4 µM]
same,outcome,MCC-13,inactive
same,Potency,MCC-26,inactive
same,Potency,MKL-1,inactive
same,Potency,MKL-2,inactive
same,Potency,UISO,inactive
same,Potency,WaGa,inactive
COC(=O)[C@@H](N)CCCN/C(N)=N/[N+](=O)[O-],outcome,CRL-7250 [1],inactive
same,outcome,HEK293,inactive
same,max response,HaCat [2],-19.5%
same,max response,KB-3-1,-3.97%
same,max response,NIH3T3 [3],1.98%
same,outcome,CRL-7250 [4],inactive
same,outcome,HEK293T,inactive
same,outcome,MCC-13,inactive
same,Potency,MCC-26,inactive
same,Potency,MKL-1,inactive
same,Potency,MKL-2,inactive
same,Potency,UISO,inactive
same,Potency,WaGa,inactive
CC(C)(C)NCC(O)c1cc(Cl)c(N)c(C(F)(F)F)c1 (stereo not drawn),Potency,TAB165,7.94 µM (active)
same,Potency,W2,5.36 µM (active)
same,outcome,CRL-7250 [1],inactive
same,outcome,HEK293,inactive
same,max response,HaCat [2],-13.5%
same,max response,KB-3-1,5.51%
same,outcome,NIH3T3 [3],inactive
same,outcome,CRL-7250 [4],inactive
same,outcome,HEK293T,inactive
same,outcome,MCC-13,inactive
same,Potency,MKL-1,inactive
same,Potency,MKL-2,inactive
same,outcome,NIH3T3 [6],inactive
same,Potency,UISO,inactive
same,Potency,WaGa,inactive
O=P1(N(CCCl)CCCl)NCCCO1 (stereo not drawn),Potency,SC27B,inactive
same,Potency,TAB109,inactive
same,Potency,TAB113,inactive
same,Potency,TAB165,inactive
same,Potency,W2,inactive
same,max response,CRL-7250 [1],-3.83% and -4.06%
same,max response,HEK293,-27.8% and -15.3%
same,max response,HaCat [2],-5.79%
same,outcome,HaCat [2],inactive
same,max response,KB-3-1,2.64% and 7.08%
same,max response,NIH3T3 [3],-16.8% and -12.6%
same,outcome,HACAT [5],inactive
same,outcome,MCC-13,inactive
same,Potency,MKL-1,inactive
same,Potency,MKL-2,inactive
same,Potency,UISO,inactive
same,Potency,WaGa,inactive
CCC1(CC)C(=O)C=CNC1=O,Potency,SC27B,inactive
same,Potency,TAB109,inactive
same,Potency,TAB113,inactive
same,Potency,TAB165,inactive
same,Potency,W2,inactive
same,max response,CRL-7250 [1],-2.85%
same,max response,HEK293,4.85%
same,max response,HaCat [2],-9.12%
same,max response,KB-3-1,-0.338%
same,max response,NIH3T3 [3],1.41%
same,outcome,MCC-13,inactive
same,Potency,MCC-26,inactive
same,Potency,MKL-1,inactive
same,Potency,MKL-2,inactive
same,Potency,UISO,inactive
same,Potency,WaGa,inactive
c1ccc2c(c1)sc1ccccc12,Potency,SC27B,inactive
same,Potency,TAB109,inactive
same,Potency,TAB113,inactive
same,Potency,TAB165,inactive
same,Potency,W2,inactive
same,max response,CRL-7250 [1],2.83%
same,max response,HEK293,0.977%
same,max response,HaCat [2],-3.8%
same,max response,KB-3-1,-1.3%
same,outcome,NIH3T3 [3],inactive
same,outcome,MCC-13,inactive
same,Potency,MCC-26,inactive
same,Potency,MKL-1,inactive
same,Potency,MKL-2,inactive
same,outcome,NIH3T3 [6],inactive
same,Potency,UISO,inactive
same,Potency,WaGa,inactive
CCc1cc2c(s1)-n1c(C)nnc1CN=C2c1ccccc1Cl,outcome,CRL-7250 [1],inactive
same,max response,HEK293,-15.5%
same,max response,HaCat [2],-1.07%
same,max response,KB-3-1,-14.4%
same,outcome,NIH3T3 [3],inactive
same,outcome,CRL-7250 [4],inactive
same,outcome,MCC-13,inactive
same,Potency,MKL-1,inactive
same,Potency,MKL-2,inactive
same,outcome,NIH3T3 [6],inactive
same,Potency,UISO,inactive
same,Potency,WaGa,inactive
